The source made the active and inactive calls. How the source made its calls: active means hit-call score of the fitted dose curve at least 0.9, where 1 is the maximum; inactive means score below 0.9.

Read-out in the assay: urokinase plasminogen activator (uPA), PLAU (gene 5328)
Kind of assay: BSK_BE3C_uPA: BioMAP Diversity Plus: BE3C Assay for urokinase plasminogen activator (uPA) Biomarker Activity (AID 2283038).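 On outcome: uPA read one day after compound addition.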 The settings on record: primary human bronchial epithelial cells; actives raise or lower the signal. As to the method:
BSK_BE3C is a cell-based, multiplexed-readout assay that uses bronchial epithelial cell, a human lung primary cell, with measurements taken at 24 hours after chemical dosing in a 96-well plate.BSK_BE3CA is an assay component measured in the BSK_BE3C assay. It measures uPA antibody related to regulation of gene expression using ELISA technology.Data from the assay component BSK_BE3CA was analyzed into 1 assay endpoint. This assay endpoint, BSK_BE3CA, was analyzed with bidirectional fitting relative to DMSO as the negative control and baseline of activity. Using a type of binding reporter, gain or loss-of-signal activity can be used to understand changes in the signaling as they relate to the gene PLAU. Furthermore, this assay endpoint can be referred to as a primary readout, because this assay has produced multiple assay endpoints where this one serves a signaling function. To generalize the intended target to other relatable targets, this assay endpoint is annotated to the protease intended target family, where the subfamily is serine protease.
The levels of cell surface (or secreted, indicated by the prefix "s") biomarker endpoints were measured by ELISA. Overt cytotoxicity to cells in confluent adherent cultures (all systems other than the BT system) was assessed by measuring total protein levels using sulforhodamine B (SRB) staining in parallel cultures at the time of biomarker measurements, indicated as SRB endpoints. For proliferation assays for adherent cell types, individual cell types are cultured at sub-confluence and relative cell numbers quantified by SRB staining at time points optimized for each system (48 h: 3C and CASM3C systems; 72 h: BT and HDF3CGF systems; 96 h: SAg system). SRB was performed by staining cells with 0.1% SRB after fixation with 10% TCA and reading wells at 560 nm.Viability and proliferation of PBMC (T cells) was quantified by Alamar Blue reduction for the SAg and BT systems. For PBMC viability (referred to as PBMC Cytotoxicity within the assay endpoint names), cells were plated (75,000/well in a 96-well plate) and then chemical samples added for 1 h before addition of activators, SEB and TSST-1 (20 ng/mL final concentration each). Cells were incubated for 90 h. Then, Alamar Blue (20 uL/well) (Invitrogen, Cat DAL1100) was added for 6 h, and the plates were read with a fluorescence microplate reader at 546/580 nm (excitation/emission). For PBMC proliferation, cells were plated and activated as above but incubated for only 16 h prior to addition of Alamar Blue. Plates were read after 6 h.
`OC[C@H]1O[C@@H]2O[C@H]3[C@H](O)[C@@H](O)[C@@H](O[C@H]4[C@H](O)[C@@H](O)[C@@H](O[C@H]5[C@H](O)[C@@H](O)[C@@H](O[C@H]6[C@H](O)[C@@H](O)[C@@H](O[C@H]7[C@H](O)[C@@H](O)[C@@H](O[C@H]1[C@H](O)[C@H]2O)O[C@@H]7CO)O[C@@H]6CO)O[C@@H]5CO)O[C@@H]4CO)O[C@@H]3CO`: the outcome was inactive.

Consider `FC(F)=C(F)C(F)(F)C(F)(F)C(F)(F)C(F)(F)C(F)(F)C(F)(F)F`, for which the result was inactive.

Regarding `O=S1(=O)CCCO1`, the outcome was inactive.

On to `O=C(NO)C1(NS(=O)(=O)c2ccc(Oc3ccc(F)cc3)cc2)CCOCC1`, for which the result was inactive.

On to `NC(=O)N1c2ccccc2C=Cc2ccccc21`, for which the outcome was inactive.

On to `OCCNCCO`, for which the result was inactive.

`Cc1ncc([C@@H](CCCCCCc2ccc3c(n2)NCCC3)CC(=O)O)cn1`: the result was inactive.

Regarding `NC(N)=O`, the result was inactive.

In the case of `S=P(N1CC1)(N1CC1)N1CC1`, the outcome was inactive.

For the molecule `O=S(=O)(O)c1ccc(N=Nc2c(O)ccc3cc(S(=O)(=O)O)ccc23)cc1`, the result was inactive.

For the molecule `CC(C)c1nnc2ccc(-c3ocnc3-c3cc(F)ccc3F)cn12`, the outcome was inactive.

As for `COS(C)(=O)=O`, the result was inactive.

In general, AC50 refers to the concentration giving half of the maximal activity seen. Regarding `NC(=O)NN=Cc1ccc([N+](=O)[O-])o1`, the AC50 was 7.99 µM (active).

With `CCCCCCCC/C=C\CCCCCCCC(=O)OC[C@@H](O)[C@H]1OC[C@H](O)[C@H]1O`, the result was inactive.

As to `Cn1cc[nH]c1=S`, the outcome was inactive.

`CCCc1ccccc1`: the result was inactive.

As to `C[Si](C)(C)C(F)(F)C(F)(F)C(F)(F)F`, the result was inactive.

`OCc1ccccc1`: the result was inactive.

`OC(CCl)CCl`: the result was inactive.

Turning to `CCCOc1ccc(S(=O)(=O)N2CCN(CC)CC2)cc1-c1nc2c(CC)n(Cc3ccccn3)nc2c(=O)[nH]1`, the outcome was inactive.

As for `c1ccc2cc3ccccc3cc2c1`, the result was inactive.

In the case of `CCCCCCCCCCCCCCO`, the result was inactive.

Consider `c1ccc(C(O[C@@H]2CCCN(CCc3ccc4c(c3)OCO4)C2)c2ccccc2)cc1`, for which the result was inactive.

As to `c1ccc2c(c1)-c1cccc3c1c-2cc1ccccc13`, the outcome was inactive.

For the molecule `CNC(C)=O`, the outcome was inactive.

Take `CC[C@H](C)C(=O)O[C@H]1C[C@H](O)C=C2C=C[C@H](C)[C@H](CC[C@@H](O)C[C@@H](O)CC(=O)O)[C@H]21`: the outcome was inactive.

For `FC(F)(F)C(F)(F)C(F)(F)C(F)(F)C(F)(F)C(F)(F)I`, the outcome was inactive.

Turning to `CCCCCOC(C)=O`, the outcome was inactive.

`CCCCN1C(=O)[C@@H]([C@H](O)C2CCCCC2)NC(=O)C12CCN(Cc1ccc(Oc3ccc(C(=O)O)cc3)cc1)CC2`: the outcome was inactive.

On to `CC(C)C(=O)Nc1ccc([N+](=O)[O-])c(C(F)(F)F)c1`, for which the result was inactive.

Regarding `CCCCCCCCN(C)C`, the result was inactive.

Take `CCCCCCCCCCCCCCCCOS(=O)(=O)O`: the AC50 is 15.7 µM (active).

Consider `CCn1nc(C)c2c1C(=O)NCC(c1ccc(O)cc1)=N2`, for which the outcome was inactive.

For the molecule `OCCC(F)(F)C(F)(F)C(F)(F)C(F)(F)F`, the result was inactive.

As to `OC[C@H]1O[C@@](CO)(O[C@H]2O[C@H](CO)[C@@H](O)[C@H](O)[C@H]2O)[C@@H](O)[C@@H]1O`, the result was inactive.

On to `O=C(O)c1cccc(C(=O)O)c1`, for which the outcome was inactive.

As to `Cc1nccn1-c1ccc(Sc2cccc(C3(C(N)=O)CCOCC3)c2)cc1`, the concentration at half-maximal activity (AC50) was 14.3 µM (active).

As to `CCCCCCOC(=O)CC(CC(=O)OCCCCCC)(OC(=O)CCC)C(=O)OCCCCCC`, the outcome was inactive.

`CCCCCCCCCC`: the outcome was inactive.

On to `OC(O)(C(F)C(O)(O)C(F)(F)F)C(F)(F)F`, for which the outcome was inactive.
